Drawing on PMC7862700, “An all-to-all approach to the identification of sequence-specific readers for epigenetic DNA modifications on cytosine”, this text covers binding signal for one sequence.

Holding throughout (experiment): DAPPL (digital affinity profiling via proximity ligation, sequencing); 10 mM Tris-HCl pH 7.5, 50 mM NaCl, 1 mM DTT, 4% glycerol, room temperature, 30 min; GST-TFs on glutathione beads, 16-mer random dsDNA library, 0.1% formaldehyde crosslink after washing; high values mean tight binding
The target of one test is T1, FLI1 (Homo sapiens, UniProt Q01543 1-452).
T1 sequence: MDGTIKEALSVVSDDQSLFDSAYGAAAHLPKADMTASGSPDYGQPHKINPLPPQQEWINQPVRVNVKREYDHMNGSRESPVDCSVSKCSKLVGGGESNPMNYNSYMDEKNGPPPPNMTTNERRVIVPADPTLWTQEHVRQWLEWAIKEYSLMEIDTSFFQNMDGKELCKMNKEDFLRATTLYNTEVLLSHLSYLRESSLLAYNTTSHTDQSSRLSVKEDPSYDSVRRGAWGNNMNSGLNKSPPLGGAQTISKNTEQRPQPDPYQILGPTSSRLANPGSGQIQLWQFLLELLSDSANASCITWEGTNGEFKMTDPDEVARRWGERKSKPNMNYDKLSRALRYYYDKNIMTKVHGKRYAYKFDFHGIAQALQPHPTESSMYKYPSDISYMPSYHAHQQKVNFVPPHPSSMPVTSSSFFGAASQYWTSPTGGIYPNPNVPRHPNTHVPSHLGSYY
The note with it: protein: recombinant; tags: N-terminal GST; dsDNA, one strand shown. In outline: (§1)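 Pools were built from human transcription factors expressed in yeast as GST fusions, captured on glutathione beads and DNA-barcoded, along with a tag-only sample. Incubation with 200 nmole of a 16-mer random double-stranded DNA library lasted 30 min at room temperature in Tris/NaCl/DTT/glycerol buffer, and was followed by washing, 0.1% formaldehyde crosslinking, proximity ligation, PCR amplification and Illumina NextSeq500 sequencing. Binding signal is the quotient of each hexamer's read frequency for a factor and its frequency for the tag-only sample.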

A further test addresses T2, ELK1 (Homo sapiens, UniProt P19419 1-428).
T2 sequence: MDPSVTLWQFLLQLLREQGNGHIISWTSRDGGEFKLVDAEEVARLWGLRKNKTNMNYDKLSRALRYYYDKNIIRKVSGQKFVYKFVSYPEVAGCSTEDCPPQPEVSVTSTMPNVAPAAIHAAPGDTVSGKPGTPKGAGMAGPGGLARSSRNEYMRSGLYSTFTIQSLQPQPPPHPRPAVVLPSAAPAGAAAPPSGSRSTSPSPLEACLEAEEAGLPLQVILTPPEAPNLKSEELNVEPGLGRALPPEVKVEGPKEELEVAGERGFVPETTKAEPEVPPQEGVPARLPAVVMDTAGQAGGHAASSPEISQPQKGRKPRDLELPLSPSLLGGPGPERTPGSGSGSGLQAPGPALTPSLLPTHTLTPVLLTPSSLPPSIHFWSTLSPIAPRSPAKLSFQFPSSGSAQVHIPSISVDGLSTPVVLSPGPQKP
The note with it: protein: recombinant; tags: N-terminal GST; dsDNA, one strand shown. The method in brief: as §1

A further test concerns the target T3, GABPA (Homo sapiens, UniProt Q06546 1-454).
T3 sequence: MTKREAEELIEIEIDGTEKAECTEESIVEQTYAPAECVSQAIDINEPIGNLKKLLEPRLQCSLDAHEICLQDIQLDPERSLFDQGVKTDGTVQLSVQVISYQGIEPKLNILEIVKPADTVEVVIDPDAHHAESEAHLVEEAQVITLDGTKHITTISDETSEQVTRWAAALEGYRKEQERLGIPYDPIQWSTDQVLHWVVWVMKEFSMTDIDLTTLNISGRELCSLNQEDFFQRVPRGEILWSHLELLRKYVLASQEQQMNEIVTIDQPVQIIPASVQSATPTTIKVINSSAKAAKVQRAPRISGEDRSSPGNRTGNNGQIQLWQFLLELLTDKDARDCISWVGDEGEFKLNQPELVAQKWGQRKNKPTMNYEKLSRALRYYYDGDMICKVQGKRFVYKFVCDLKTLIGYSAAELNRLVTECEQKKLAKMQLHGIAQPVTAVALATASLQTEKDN
The note with it: protein: recombinant; tags: N-terminal GST; dsDNA, one strand shown. In outline:
as §1

In another test the target is T4, ERG (Homo sapiens, UniProt P11308 1-479).
T4 sequence: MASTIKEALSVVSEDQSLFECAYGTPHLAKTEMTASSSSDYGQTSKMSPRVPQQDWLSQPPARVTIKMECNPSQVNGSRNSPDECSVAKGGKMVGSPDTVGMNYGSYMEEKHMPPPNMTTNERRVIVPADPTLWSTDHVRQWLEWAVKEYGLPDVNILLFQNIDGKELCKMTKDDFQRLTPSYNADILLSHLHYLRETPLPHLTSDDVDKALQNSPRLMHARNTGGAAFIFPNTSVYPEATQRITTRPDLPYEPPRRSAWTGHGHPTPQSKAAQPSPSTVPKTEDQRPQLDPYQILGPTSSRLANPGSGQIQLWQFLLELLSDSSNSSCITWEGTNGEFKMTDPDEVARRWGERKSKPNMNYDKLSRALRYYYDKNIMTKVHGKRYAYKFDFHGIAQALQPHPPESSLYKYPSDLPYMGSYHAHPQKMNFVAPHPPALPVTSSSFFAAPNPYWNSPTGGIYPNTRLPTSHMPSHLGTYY
The note with it: protein: recombinant; tags: N-terminal GST; dsDNA, one strand shown. In outline:
as §1

A further test concerns the target ELF1 (Homo sapiens, UniProt P32519 1-619). The note with it: protein: recombinant; tags: N-terminal GST; dsDNA, one strand shown. The method in brief: as §1
For another test, the target named is T5, EHF (Homo sapiens, UniProt Q9NZC4 1-300).
T5 sequence: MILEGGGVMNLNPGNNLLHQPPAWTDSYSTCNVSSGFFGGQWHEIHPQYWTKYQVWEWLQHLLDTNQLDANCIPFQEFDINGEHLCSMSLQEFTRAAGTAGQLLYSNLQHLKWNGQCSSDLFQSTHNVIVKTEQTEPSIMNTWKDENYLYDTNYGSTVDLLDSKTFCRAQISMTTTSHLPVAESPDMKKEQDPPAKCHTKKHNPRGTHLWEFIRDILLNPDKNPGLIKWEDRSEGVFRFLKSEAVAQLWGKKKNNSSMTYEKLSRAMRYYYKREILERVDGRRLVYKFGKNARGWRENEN
Particulars: protein: recombinant; tags: N-terminal GST; dsDNA, one strand shown. In outline:
as §1

The next test concerns the target SPI1 (Homo sapiens, UniProt P17947 1-270). Particulars: protein: recombinant; tags: N-terminal GST; dsDNA, one strand shown. In outline: as §1
A further test has as its target SPIB (Homo sapiens, UniProt Q01892 1-262). Particulars: protein: recombinant; tags: N-terminal GST; dsDNA, one strand shown. The method in brief: as §1
For another test, the target named is T6, ELK3 (Homo sapiens, UniProt P41970 1-407).
T6 sequence: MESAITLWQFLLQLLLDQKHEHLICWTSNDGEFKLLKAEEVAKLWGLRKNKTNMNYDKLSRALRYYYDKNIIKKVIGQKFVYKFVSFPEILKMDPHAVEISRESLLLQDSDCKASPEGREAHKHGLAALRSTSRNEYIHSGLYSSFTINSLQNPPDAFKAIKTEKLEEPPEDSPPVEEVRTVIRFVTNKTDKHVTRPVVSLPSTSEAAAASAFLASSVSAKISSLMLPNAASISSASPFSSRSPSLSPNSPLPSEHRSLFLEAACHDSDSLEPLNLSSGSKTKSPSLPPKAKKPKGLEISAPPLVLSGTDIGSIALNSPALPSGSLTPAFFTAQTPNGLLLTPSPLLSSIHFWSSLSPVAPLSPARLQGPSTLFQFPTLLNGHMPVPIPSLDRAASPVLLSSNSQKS
The note with it: protein: recombinant; tags: N-terminal GST; dsDNA, one strand shown. The method in brief: as §1

In a further test the target is T7, FEV (Homo sapiens, UniProt Q99581 1-238).
T7 sequence: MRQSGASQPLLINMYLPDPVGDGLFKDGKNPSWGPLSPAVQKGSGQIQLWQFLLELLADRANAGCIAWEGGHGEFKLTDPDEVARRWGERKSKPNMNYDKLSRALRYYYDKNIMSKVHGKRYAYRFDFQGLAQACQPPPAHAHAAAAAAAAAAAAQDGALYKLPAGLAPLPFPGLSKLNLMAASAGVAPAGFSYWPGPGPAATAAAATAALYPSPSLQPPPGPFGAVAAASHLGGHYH
Particulars: protein: recombinant; tags: N-terminal GST; dsDNA, one strand shown. In outline:
as §1

In a further test the target is ETV5 (Homo sapiens, UniProt P41161 1-510). The note with it: protein: recombinant; tags: N-terminal GST; dsDNA, one strand shown. The method in brief: as §1
Chain of ETV5 (P41161 whole entry): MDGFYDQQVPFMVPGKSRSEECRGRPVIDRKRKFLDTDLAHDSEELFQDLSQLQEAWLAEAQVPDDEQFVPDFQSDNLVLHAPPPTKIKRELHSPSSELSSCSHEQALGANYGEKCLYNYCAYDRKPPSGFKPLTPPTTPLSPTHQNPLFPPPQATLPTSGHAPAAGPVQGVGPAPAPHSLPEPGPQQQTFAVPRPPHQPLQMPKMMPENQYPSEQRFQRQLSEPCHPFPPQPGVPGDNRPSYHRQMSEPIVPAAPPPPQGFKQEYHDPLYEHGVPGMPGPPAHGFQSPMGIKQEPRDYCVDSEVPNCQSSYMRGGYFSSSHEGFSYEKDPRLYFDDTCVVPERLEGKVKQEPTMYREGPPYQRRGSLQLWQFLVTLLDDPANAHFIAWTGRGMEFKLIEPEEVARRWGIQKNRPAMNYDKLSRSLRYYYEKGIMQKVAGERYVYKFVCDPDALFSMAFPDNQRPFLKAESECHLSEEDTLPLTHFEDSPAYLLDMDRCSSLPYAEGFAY
A further test deals with HSF1 (Homo sapiens, UniProt Q00613 1-529). Particulars: protein: recombinant; tags: N-terminal GST; chain copies: 3; dsDNA, one strand shown. The method in brief:
as §1

For a further test, the target named is T8, SPIC (Homo sapiens, UniProt Q8N5J4 1-248).
T8 sequence: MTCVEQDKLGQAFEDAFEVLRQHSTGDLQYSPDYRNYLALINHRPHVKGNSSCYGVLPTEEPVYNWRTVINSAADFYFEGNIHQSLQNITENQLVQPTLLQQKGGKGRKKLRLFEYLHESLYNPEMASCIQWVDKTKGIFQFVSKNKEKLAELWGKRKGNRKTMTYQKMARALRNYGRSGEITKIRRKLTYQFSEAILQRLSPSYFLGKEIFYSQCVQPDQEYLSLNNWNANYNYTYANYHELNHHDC
Particulars: protein: recombinant; tags: N-terminal GST; dsDNA, one strand shown. The method in brief:
as §1

The next test has as its target ELF4 (Homo sapiens, UniProt Q99607 1-663). The note with it: protein: recombinant; tags: N-terminal GST; dsDNA, one strand shown. The method in brief:
as §1

Another test has as its target T9, ELK4 (Homo sapiens, UniProt P28324-2 1-405).
T9 sequence: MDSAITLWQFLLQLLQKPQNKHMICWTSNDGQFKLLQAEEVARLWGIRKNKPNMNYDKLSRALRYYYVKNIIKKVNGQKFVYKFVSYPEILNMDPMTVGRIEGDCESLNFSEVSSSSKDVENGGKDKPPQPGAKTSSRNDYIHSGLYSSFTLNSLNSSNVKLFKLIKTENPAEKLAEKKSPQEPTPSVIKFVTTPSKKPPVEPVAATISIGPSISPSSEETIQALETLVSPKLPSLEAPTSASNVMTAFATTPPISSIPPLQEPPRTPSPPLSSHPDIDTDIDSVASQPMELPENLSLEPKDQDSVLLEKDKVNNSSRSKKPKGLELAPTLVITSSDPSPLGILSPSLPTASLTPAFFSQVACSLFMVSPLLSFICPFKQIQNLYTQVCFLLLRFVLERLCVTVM
Particulars: protein: recombinant; tags: N-terminal GST; dsDNA, one strand shown. The method in brief:
as §1

The target in the next test is T10, ETV2 (Homo sapiens, UniProt O00321 1-342).
T10 sequence: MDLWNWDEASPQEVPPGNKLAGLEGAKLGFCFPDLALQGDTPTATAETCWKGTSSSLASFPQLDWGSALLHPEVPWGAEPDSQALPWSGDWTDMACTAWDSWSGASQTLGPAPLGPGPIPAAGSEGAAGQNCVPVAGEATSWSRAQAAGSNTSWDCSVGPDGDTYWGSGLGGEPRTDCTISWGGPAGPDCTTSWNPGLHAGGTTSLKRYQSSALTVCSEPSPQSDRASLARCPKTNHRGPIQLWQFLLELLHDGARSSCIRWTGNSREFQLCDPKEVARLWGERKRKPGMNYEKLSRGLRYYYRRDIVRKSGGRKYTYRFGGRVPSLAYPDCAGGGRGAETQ
The note with it: protein: recombinant; tags: N-terminal GST; dsDNA, one strand shown. In outline:
as §1

The next test addresses T11, ELF3 (Homo sapiens, UniProt P78545 1-371).
T11 sequence: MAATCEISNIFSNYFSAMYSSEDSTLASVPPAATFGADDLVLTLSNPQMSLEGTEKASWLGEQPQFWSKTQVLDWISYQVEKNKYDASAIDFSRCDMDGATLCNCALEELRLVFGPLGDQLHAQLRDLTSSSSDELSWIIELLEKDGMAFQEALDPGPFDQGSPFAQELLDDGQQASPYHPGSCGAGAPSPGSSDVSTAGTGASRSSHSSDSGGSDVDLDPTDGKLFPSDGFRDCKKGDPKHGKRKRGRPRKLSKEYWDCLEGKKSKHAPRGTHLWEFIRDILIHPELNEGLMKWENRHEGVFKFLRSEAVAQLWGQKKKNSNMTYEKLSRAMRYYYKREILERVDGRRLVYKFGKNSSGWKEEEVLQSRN
Particulars: protein: recombinant; tags: N-terminal GST; dsDNA, one strand shown. In outline:
as §1

For another test, the target named is CRX (Homo sapiens, UniProt O43186 1-299). Particulars: protein: recombinant; tags: N-terminal GST; dsDNA, one strand shown. In outline:
as §1

The target of a further test is ETV1 (Homo sapiens, UniProt P50549 1-477). The note with it: protein: recombinant; tags: N-terminal GST; dsDNA, one strand shown. In outline:
as §1

Chain of CRX (O43186 whole entry): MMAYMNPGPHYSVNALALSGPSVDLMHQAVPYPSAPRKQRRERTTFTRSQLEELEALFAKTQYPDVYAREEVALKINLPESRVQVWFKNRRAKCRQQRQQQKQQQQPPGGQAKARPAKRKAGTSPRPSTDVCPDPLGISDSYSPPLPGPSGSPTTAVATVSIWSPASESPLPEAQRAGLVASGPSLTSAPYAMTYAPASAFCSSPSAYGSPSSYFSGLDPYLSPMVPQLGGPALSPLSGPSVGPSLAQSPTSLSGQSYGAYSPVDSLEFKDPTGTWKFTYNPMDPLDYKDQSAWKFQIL
Chain of ELF4 (Q99607 whole entry): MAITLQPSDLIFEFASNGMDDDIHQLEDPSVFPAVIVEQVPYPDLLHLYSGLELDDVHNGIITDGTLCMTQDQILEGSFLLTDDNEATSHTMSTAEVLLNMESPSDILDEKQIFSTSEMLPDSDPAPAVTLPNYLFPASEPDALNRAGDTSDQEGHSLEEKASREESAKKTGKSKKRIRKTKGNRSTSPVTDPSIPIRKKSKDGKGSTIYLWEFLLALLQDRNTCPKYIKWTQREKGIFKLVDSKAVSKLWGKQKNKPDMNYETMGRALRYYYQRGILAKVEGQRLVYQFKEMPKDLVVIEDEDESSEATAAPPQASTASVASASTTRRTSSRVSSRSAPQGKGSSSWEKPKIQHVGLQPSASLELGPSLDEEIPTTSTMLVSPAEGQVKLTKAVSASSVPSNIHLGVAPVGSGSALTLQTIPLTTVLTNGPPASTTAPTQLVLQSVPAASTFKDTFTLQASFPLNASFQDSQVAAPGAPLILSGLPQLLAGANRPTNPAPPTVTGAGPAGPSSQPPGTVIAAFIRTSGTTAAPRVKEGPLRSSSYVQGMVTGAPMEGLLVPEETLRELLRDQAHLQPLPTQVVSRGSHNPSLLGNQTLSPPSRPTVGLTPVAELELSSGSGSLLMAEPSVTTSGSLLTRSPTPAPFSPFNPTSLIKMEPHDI
Chain of SPIB (Q01892 whole entry): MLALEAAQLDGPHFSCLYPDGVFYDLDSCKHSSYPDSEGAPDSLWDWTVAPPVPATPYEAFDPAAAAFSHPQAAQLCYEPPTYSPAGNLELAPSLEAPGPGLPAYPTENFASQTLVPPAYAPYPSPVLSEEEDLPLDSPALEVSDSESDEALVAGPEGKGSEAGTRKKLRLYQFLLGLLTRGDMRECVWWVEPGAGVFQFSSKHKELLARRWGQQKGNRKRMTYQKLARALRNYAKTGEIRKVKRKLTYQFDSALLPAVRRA
Chain of ETV1 (P50549 whole entry): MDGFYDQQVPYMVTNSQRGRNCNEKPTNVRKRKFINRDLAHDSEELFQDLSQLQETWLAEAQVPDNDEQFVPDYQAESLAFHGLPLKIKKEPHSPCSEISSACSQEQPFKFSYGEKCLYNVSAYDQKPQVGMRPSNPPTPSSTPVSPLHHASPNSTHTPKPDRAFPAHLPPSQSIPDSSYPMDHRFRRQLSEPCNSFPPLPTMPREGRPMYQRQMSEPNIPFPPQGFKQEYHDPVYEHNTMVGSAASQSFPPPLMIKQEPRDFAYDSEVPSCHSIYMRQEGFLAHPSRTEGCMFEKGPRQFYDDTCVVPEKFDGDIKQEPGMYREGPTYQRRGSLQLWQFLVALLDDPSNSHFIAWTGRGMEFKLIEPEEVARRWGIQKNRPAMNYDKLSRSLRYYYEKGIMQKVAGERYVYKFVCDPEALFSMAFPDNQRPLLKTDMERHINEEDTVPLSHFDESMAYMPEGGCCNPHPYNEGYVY
Chain of ELF1 (P32519 whole entry): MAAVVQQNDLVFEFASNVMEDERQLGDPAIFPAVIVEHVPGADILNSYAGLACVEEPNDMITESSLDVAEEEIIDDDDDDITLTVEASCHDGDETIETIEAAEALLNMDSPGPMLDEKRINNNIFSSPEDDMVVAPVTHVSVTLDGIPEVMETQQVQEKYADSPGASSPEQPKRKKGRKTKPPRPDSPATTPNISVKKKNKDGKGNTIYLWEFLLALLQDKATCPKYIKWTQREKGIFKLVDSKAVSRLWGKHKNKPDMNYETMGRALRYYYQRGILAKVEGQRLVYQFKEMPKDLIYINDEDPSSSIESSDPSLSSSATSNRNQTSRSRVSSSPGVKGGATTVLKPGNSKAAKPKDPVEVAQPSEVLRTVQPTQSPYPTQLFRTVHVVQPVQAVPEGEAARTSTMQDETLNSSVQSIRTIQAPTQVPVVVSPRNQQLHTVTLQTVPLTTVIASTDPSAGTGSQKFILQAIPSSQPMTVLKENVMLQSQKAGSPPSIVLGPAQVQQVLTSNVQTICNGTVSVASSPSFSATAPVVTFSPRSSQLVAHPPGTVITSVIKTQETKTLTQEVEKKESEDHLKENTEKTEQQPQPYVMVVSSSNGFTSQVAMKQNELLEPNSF
Chain of HSF1 (Q00613 whole entry): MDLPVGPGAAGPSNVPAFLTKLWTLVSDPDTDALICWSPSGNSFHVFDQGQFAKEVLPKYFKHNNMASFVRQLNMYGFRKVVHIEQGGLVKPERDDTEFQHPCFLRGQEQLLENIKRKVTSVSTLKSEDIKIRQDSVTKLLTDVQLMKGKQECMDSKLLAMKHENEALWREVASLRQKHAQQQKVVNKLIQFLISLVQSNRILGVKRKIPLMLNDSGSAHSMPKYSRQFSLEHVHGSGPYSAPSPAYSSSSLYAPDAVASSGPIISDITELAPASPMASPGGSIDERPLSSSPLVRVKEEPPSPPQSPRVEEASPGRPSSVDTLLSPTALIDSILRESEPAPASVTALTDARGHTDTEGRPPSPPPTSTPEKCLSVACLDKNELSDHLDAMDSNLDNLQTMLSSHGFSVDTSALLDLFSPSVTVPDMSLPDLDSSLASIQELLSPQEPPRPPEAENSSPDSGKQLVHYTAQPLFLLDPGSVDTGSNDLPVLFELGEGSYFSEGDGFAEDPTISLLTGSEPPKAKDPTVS

For TTTCTG, the binding signal is 1.4 fold enrichment (6-mer frequency, TF over GST control) in the test with FLI1; 1.35 fold enrichment (6-mer frequency, TF over GST control) with ELK1; 1.36 fold enrichment (6-mer frequency, TF over GST control) with GABPA; 1.33 fold enrichment (6-mer frequency, TF over GST control) in the test with ERG; 1.34 fold enrichment (6-mer frequency, TF over GST control) with ELF1; 1.38 fold enrichment (6-mer frequency, TF over GST control) with EHF. Also, the binding signal in the test with SPI1 is 1.42 fold enrichment (6-mer frequency, TF over GST control); in the test with SPIB it was 1.3 fold enrichment (6-mer frequency, TF over GST control); with ELK3 it was 1.46 fold enrichment (6-mer frequency, TF over GST control); in the test with FEV, 1.32 fold enrichment (6-mer frequency, TF over GST control); in the test with ETV5, 1.31 fold enrichment (6-mer frequency, TF over GST control); with HSF1, 2.33 fold enrichment (6-mer frequency, TF over GST control). For the same sequence, the binding signal is 1.3 fold enrichment (6-mer frequency, TF over GST control) in the test with SPIC; 1.39 fold enrichment (6-mer frequency, TF over GST control) in the test with ELF4; 1.52 fold enrichment (6-mer frequency, TF over GST control) with ELK4; 1.36 fold enrichment (6-mer frequency, TF over GST control) with ETV2; 1.44 fold enrichment (6-mer frequency, TF over GST control) in the test with ELF3; 1.45 fold enrichment (6-mer frequency, TF over GST control) with CRX. Moreover, the binding signal with ETV1 is 1.3 fold enrichment (6-mer frequency, TF over GST control).
